Results filed as inconclusive are left out. Activity calls are given as the source filed them. Unless noted, calls come from the whole dose curve; as a rule, active = well fitted curve in the direction sought with a large enough effect in the repeat runs; inconclusive = weak or mixed curves; inactive = no such curve, though single readings can be large; an effect the other way counts as inactive or inconclusive.

Test [1] in a line: qHTS assay to test for compound auto fluorescence at 535 nm (green) in HEK293 cells (AID 720680).
Test [2] can be described thus: qHTS assay to test for compound auto fluorescence at 460 nm (blue) in HEK293 cell free culture (AID 720681). The essentials: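 Test compounds were pinned into cell-free culture medium (DMEM with 10% FBS) and fluorescence was read directly at Ex/Em 405/460 nm. Signals were expressed as fluorescence equivalents of triamterene, with DMSO vehicle as control.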
On the technique in general: In qHTS, concentration-response curves come from the screen itself.

A short description of test [3]: qHTS assay to test for compound auto fluorescence at 535 nm (green) in HEK293 cell free culture (AID 720682). The essentials: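 Each library compound, or DMSO control, is added by pintool to medium alone, comprising DMEM and 10% FBS. Emission at 535 nm following 485 nm excitation is quantified against fluorescein.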
Test [4] is described as follows: qHTS assay to test for compound auto fluorescence at 590 nm (red) in HEK293 cell free culture (AID 720683). An outline of the steps:
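Tox21 10K library compounds were pinned into cell-free DMEM with 10% FBS and fluorescence was read at excitation 540 nm. Activity is expressed as Rose Bengal sodium equivalency.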

A short description of test [5]: qHTS assay to test for compound auto fluorescence at 590 nm (red) in HepG2 cell free culture (AID 720684). An outline of the steps:
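Measured in medium alone (MEM containing 10% FBS) following pintool addition of compound; emission at 590 nm with 540 nm excitation, referenced to Rose Bengal sodium.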

A short description of test [6]: qHTS assay to test for compound auto fluorescence at 460 nm (blue) in HepG2 cell free culture (AID 720685). An outline of the steps:
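Compound (23 nL) or DMSO pinned into cell-free MEM with 10% FBS; blue fluorescence read at 405/460 nm excitation/emission, expressed as auto-fluorescence equivalency to triamterene.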

Test [7] can be described thus: qHTS assay to test for compound auto fluorescence at 535 nm (green) in HepG2 cell free culture (AID 720686).
Test [8] in a line: qHTS assay to test for compound auto fluorescence at 460 nm (blue) in HepG2 cells (AID 720687). An outline of the steps:
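Cells (2,000/well in MEM with 10% FBS) attached overnight at 37 C, then were exposed to compound or DMSO for 1 hr at 37 C, 5% CO2. Fluorescence read at Ex/Em 405/460 nm, expressed as triamterene-equivalent signal.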

For test [9], the target named is Glucocorticoid receptor (Homo sapiens) (UniProt P04150). In words: qHTS assay to identify small molecule antagonists of the glucocorticoid receptor (GR) signaling pathway (AID 720692; active = well fitted inhibition curve with a large enough effect in the signal ratio in the repeat runs, not every such curve was filed as active; the % refers to the signal ratio; note: potency is the fitted concentration of half-maximal effect). An outline of the steps: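 GR-bla HeLa cells carrying a GRE-driven beta-lactamase reporter received compound after 4 h plating, then dexamethasone (5 nM final). After 18 h at 37C, the FRET substrate was loaded for 2 h at room temperature and fluorescence read.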
Sequence of Glucocorticoid receptor (Homo sapiens) (P04150 whole entry, looked up): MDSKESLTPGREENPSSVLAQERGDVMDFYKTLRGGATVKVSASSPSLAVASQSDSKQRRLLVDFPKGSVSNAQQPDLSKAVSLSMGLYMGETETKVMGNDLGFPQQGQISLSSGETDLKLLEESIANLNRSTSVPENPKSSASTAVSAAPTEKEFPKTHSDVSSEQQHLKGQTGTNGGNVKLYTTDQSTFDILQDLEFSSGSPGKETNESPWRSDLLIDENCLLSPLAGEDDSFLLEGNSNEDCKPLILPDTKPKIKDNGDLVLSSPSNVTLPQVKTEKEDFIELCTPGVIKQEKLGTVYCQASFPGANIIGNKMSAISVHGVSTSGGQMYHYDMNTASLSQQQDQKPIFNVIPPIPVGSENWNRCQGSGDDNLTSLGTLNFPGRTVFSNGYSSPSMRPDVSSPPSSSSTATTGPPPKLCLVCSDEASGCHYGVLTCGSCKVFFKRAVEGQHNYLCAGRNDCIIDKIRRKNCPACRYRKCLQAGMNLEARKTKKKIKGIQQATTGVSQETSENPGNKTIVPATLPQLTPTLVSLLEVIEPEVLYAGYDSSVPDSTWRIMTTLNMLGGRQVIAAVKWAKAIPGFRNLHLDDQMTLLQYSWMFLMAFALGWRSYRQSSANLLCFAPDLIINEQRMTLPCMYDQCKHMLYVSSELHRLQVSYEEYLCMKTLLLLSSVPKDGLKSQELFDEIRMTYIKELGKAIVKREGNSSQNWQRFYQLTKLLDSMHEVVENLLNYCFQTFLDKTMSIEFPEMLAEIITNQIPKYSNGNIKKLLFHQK

A short description of test [10]: qHTS assay to identify small molecule antagonists of the glucocorticoid receptor (GR) signaling pathway - cell viability counter screen (AID 720693). Note: nearly all actives have a fitted effect of over 55% in size.
Test [11] can be described thus: qHTS assay for identifying genotoxic compounds that show differential cytotoxicity against isogenic chicken DT40 cell lines with known DNA damage response pathways - wild type cell line (AID 743012). Note: nearly all actives have a fitted effect of over 60% in size. Note: potency is the fitted concentration of half-maximal effect. An outline of the steps:
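Wild-type DT40 cells (300/well) exposed to compounds for 40 hours at 37 C/5% CO2. Viability read by CellTiter-Glo luminescence after 30 min at room temperature.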

Test [12] in a line: qHTS assay for identifying genotoxic compounds that show differential cytotoxicity against isogenic chicken DT40 cell lines with known DNA damage response pathways - Rad54/Ku70 mutant cell line (AID 743015). Note: nearly all actives have a fitted effect of over 60% in size. Note: potency is the fitted concentration of half-maximal effect.
Test [13] can be described thus: qHTS assay to identify small molecule antagonists of the androgen receptor (AR) signaling pathway - cell viability counter screen (AID 743033; note: nearly all actives have a fitted effect of over 45% in size).
The nature of test [14]: qHTS assay to identify small molecule antagonists of the androgen receptor (AR) signaling pathway using the MDA cell line - cell viability counter screen (AID 743041; note: nearly all actives have a fitted effect of over 45% in size). The essentials:
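Viability counter screen run alongside the AR antagonist reporter: cells seeded 5 h before compound, R1881 added, 16 h incubation at 37C without CO2, fluorescent CellTiter-Fluor signal quantified.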

Test [15] is described as follows: qHTS assay for identifying genotoxic compounds that show differential cytotoxicity against isogenic chicken DT40 cell lines with known DNA damage response pathways - Rev3 mutant cell line (AID 743014). Note: nearly all actives have a fitted effect of over 55% in size. Note: potency is the fitted concentration of half-maximal effect.
Test [16] concerns the target Androgen receptor (Homo sapiens) (UniProt P10275). Kind of test: qHTS assay to identify small molecule agonists of the androgen receptor (AR) signaling pathway (AID 743036; active = well fitted activation curve with a large enough effect in the signal ratio in the repeat runs, with a control signal flat, not every such curve was filed as active; the % refers to the signal ratio). An outline of the steps: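 Following a 4 h settling period, AR-UAS-bla HEK293 cells were dosed with compounds for 16 h at 37C. A 2 h room-temperature incubation with LiveBLAzer B/G FRET substrate preceded the fluorescence measurement.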

Test [17] shares this target. Kind of test: qHTS assay to identify small molecule agonists of the androgen receptor (AR) signaling pathway using the MDA cell line (AID 743040; note: nearly all actives have a fitted effect of over 20% in size). An outline of the steps: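 Luminescence from ONE-Glo, read after 30 min at room temperature, reflects MMTV-driven luciferase in MDA-kb2 cells (AR- and GR-responsive). Treatment lasted 16 h at 37C, 0% CO2.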
Test [18] has the same target. In words: qHTS assay to identify small molecule antagonists of the androgen receptor (AR) signaling pathway using the MDA cell line (AID 743042; note: nearly all actives have a fitted effect of over 55% in size). The essentials: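 MDA-kb2 cells (human breast carcinoma, stably carrying an MMTV-luciferase reporter responsive to AR and GR) were plated at 3,000 cells/well and preincubated 5 hr at 37C, then given compound plus R1881 agonist for 16 h. ONE-Glo luminescence was read.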

Sequence of Androgen receptor (Homo sapiens) (P10275 whole entry, looked up): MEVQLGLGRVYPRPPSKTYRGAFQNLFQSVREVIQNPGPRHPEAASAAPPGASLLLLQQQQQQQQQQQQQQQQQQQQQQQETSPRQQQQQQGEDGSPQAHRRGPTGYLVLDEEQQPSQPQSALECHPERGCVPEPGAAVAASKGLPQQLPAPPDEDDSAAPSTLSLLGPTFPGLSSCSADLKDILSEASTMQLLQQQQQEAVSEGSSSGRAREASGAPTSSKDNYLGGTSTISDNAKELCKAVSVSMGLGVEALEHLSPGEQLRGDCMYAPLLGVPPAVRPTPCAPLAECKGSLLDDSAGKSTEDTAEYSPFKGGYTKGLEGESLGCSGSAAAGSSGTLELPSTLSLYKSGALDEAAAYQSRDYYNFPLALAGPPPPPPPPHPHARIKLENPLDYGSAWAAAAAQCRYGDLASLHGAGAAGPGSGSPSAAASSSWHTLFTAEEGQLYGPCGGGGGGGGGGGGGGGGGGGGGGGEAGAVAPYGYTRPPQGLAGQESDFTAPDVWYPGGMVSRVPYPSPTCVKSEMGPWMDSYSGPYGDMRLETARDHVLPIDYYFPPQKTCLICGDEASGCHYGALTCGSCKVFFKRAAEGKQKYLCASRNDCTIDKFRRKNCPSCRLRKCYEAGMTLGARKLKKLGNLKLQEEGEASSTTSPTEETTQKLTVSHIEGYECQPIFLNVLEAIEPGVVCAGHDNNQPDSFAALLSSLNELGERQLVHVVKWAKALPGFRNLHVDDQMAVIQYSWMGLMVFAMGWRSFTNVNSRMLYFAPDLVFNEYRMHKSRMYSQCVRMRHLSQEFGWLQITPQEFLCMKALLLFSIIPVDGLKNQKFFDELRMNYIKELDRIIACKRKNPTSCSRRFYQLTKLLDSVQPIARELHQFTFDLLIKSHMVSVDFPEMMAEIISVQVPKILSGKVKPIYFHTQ

`COC(=O)C1=C(C#N)NC(C)=C(C(=O)OC(C)C)C1c1cccc([N+](=O)[O-])c1` (configuration not stated): the Potency entry in test [1], in [2], in [3], in test [4], in test [5] and in test [7] was “inactive” in each case. Also, the Potency result in [10], in test [13] and in [14] was “inactive” in each case. For the same molecule, the outcome in [6] and in test [8] was inactive. The Potency in test [9] was 19 µM (active); in [11], 13.3 µM (active); in test [12], 18.8 µM (active).

Regarding `CCCCCc1ccc(C)cc1O`, the Potency result in test [1], in test [2], in [3], in [4], in test [5] and in test [7] was “inactive” each time. Further, the Potency entry in [9], in test [10], in test [11], in [15], in [12] and in test [16] was “inactive” throughout. Besides, the Potency result in [17], in test [14] and in [18] was “inactive” throughout. Moreover, the molecule was classed as inactive in test [6] and in [8].

As to `CO[C@@H]1[C@@H](O[C@@H]2O[C@H](C)[C@@H](O[C@H]3C[C@@](C)(O)[C@@H](OC(=O)CC(C)C)[C@H](C)O3)[C@H](N(C)C)[C@H]2O)[C@@H](CC=O)C[C@@H](C)C(=O)/C=C/C2OC2C[C@@H](C)OC(=O)C[C@H]1OC(C)=O` (some centres not stated), the Potency entry in test [1], in test [2], in test [3], in test [4], in [5] and in [7] was “inactive” each time. Further, the Potency result in [10], in test [13] and in [17] was “inactive” throughout. Further, the molecule was called inactive in test [6] and in [8]. The Potency was 3.35 µM (active) in test [11], 5.31 µM (active) in test [15] and 5.31 µM (active) in [12].

In the case of `c1cnc2cc3c(cc2n1)[C@@H]1CNC[C@H]3C1`, the Potency entry in [1], in [2], in test [3], in test [4], in test [5] and in [7] was “inactive” throughout. Moreover, the Potency result in test [10], in test [11], in test [15], in [12] and in test [13] was “inactive” in each case. Besides, the outcome in test [6] and in test [8] was inactive.

As to `CCOC(=O)C1=C(COCCN)NC(C)=C(C(=O)OC)C1c1ccccc1Cl` (configuration not stated), the Potency entry in test [1], in test [2], in test [3], in [4], in [5] and in test [7] was “inactive” throughout. Also, the Potency result in test [9], in [10], in test [13] and in test [14] was “inactive” throughout. Moreover, the molecule was called inactive in test [6] and in test [8]. The Potency is 7.5 µM (active) in test [11], 13.3 µM (active) in test [15] and 13.3 µM (active) in test [12].

With `CC(CC(c1ccccc1)c1ccccc1)NC(C)(C)C` (configuration not stated), the Potency result in test [1], in test [2], in [3], in [4], in [5] and in test [7] was “inactive” in each case. In addition, the Potency entry in [10], in test [13] and in test [14] was “inactive” throughout. For the same molecule, the molecule was called inactive in test [6] and in [8]. In addition, the Potency in test [11] is 10.6 µM (active); in [15], 23.7 µM (active); in test [12] it was 29.8 µM (active).

Values taken from PubChem BioAssay (Tox21).
